# An excerpt weighted towards active compounds, which were near 10% of everything screened.
# 3T3 cytotox: kills NIH 3T3 cells | NIH 3T3 viability, CellTiter-Glo ATP luminescence, 48-72 h | Potency, µM (doses to about 96.7 µM), most hits filed as inhibitors | actives 4.3% (n = 94,000); further: nearly all actives have a fitted effect of over 55% in size
#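 Cytotoxicity is measured as loss of cellular ATP: NIH 3T3 cells (400/well) are exposed to compound for 48 or 72 hr at 37 °C, then CellTiter-Glo luminescence is imaged after 10 min at room temperature.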
# hNpr1 antagonist: antagonists of human natriuretic peptide receptor Npr1; actives 1.6% (n = 76,000); Potency, µM (doses to about 46.3 µM), actives largely listed as inhibitors; AID 1347048; P16066; HEK293 hNpr1 GloSensor cGMP, ANP-stimulated luminescence; calls by dose curve; further: nearly all actives have a fitted effect of over 60% in size
# Target sequence (P16066 whole entry, looked up): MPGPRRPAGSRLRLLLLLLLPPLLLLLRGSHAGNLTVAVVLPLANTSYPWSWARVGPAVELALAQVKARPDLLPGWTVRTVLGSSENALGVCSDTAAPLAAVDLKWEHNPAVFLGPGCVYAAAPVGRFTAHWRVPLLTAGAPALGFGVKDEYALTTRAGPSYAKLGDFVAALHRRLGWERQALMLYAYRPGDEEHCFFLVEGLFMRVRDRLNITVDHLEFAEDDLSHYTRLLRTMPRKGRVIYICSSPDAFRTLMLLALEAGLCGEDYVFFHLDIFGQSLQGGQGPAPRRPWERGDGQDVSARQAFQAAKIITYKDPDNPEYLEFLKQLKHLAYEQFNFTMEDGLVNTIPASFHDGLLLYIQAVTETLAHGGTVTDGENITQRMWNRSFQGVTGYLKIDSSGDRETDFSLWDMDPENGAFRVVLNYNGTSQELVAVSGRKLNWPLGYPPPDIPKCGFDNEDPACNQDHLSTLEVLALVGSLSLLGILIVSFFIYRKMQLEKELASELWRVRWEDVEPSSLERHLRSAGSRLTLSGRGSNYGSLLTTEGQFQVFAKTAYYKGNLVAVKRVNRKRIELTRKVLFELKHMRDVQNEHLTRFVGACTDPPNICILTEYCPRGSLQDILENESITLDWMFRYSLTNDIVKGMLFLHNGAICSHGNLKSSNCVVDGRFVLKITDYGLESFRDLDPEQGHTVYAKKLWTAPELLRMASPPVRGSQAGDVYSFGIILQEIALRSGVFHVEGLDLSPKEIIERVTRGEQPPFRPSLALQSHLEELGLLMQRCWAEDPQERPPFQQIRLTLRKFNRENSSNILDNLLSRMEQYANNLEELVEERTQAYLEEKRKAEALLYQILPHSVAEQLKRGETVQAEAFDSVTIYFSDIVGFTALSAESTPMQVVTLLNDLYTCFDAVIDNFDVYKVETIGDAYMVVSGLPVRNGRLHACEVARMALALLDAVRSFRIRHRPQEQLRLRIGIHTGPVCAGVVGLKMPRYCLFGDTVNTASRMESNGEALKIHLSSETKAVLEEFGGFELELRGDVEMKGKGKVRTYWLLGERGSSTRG
#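 HEK293 cells stably expressing human Npr1 and cGMP GloSensor pGS-40F, loaded 2 h with 2% GloSensor reagent, given compound 30 min at room temperature. Luminescence read before and 20 min after 0.1 nM hNppA.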
# GPT2 inhibitor: GPT2 alanine aminotransferase inhibition. Q8TD30. Recombinant GPT2, coupled pyruvate oxidase/HRP Amplex Red fluorescence. actives 0.25% (n = 100,000). Potency, µM (titrated, usually from 57.7 µM), most hits filed as inhibitors. AID 1671188; further: nearly all actives have a fitted effect of over 60% in size
#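 Recombinant GPT2 (10ng/uL) with 250uM a-KG and 2mM L-alanine, 30 min at room temperature, in HEPES pH 7.5 buffer. Pyruvate detected by pyruvate oxidase/HRP/Amplex Red fluorescence after 30 min in the dark; AOA (50uM) as positive control.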
# FLuc inh-1: blocks purified firefly luciferase enzyme activity. P08659. purified P. pyralis luciferase, luminescence, biochemical. Potency, µM (top dose mostly 115 µM), usual class: inhibitors. actives 2.5% (n = 76,000); further: nearly all actives have a fitted effect of over 65% in size
#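 Luminescence read by CCD imager after adding enzyme (10nM final) to wells holding compound, titrated in qHTS. Substrates 10uM each D-luciferin and ATP; buffer 50mM Tris acetate pH 7.5, 10mM Mg acetate, Tween-20, BSA.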
# HEK cytotox: kills HEK 293 cells; AID 1345083; HEK 293 viability, ATP luminescence (CellTiter-Glo), 48-72 h; Potency, µM (top dose mostly 115 µM), actives largely listed as inhibitors; actives 6.6% (n = 94,000); further: nearly all actives have a fitted effect of over 60% in size
#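 250 HEK 293 cells/well; compound by pintool; incubated 48 or 72 hr at 37 degree Celsius; CellTiter-Glo added, 10 min RT, luminescence imaged.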
# FLuc SDR no ATP: firefly luciferase binding stabilization, ATP absent; actives 7.8% (n = 1,300); Potency, µM (titrated, usually from 32.7 µM), hits mostly activators; shares compounds with FLuc inh-1; Purified FLuc-C-HiBiT, Nano-Glo HiBiT luminescence, no ATP; further: nearly all actives have a fitted effect of over 55% in size
# FLuc SDR ATP: stabilizes firefly luciferase with ATP present; purified FLuc-C-HiBiT + ATP, HiBiT complementation luminescence; Potency, µM (series often up to 32.7 µM), actives largely listed as activators; actives 8.7% (n = 1,300); AID 1963319; shares compounds with FLuc inh-1;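 further: signal reports ligand binding via conformational change of the enzyme rather than luciferase catalysis; nearly all actives have a fitted effect of over 55% in size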
# FLuc inh-2: blocks firefly luciferase enzymatic activity; AID 1963320; shares compounds with FLuc inh-1; purified FLuc-C-HiBiT enzyme, luciferin luminescence; Potency, µM (top dose mostly 32.7 µM), most hits filed as inhibitors; actives 42% (n = 1,300); further: nearly all actives have a fitted effect of over 70% in size
# Hits are given with their value; 0 = inactive; ? = inconclusive; - = no result given. Unless noted, the call rests on the fitted dose curve; in most records, active means well fitted curve in the direction sought with a large enough effect; inconclusive means small, poorly fitted or top-dose-only effect, or another doubt; inactive means no such curve, though single readings can be large; an effect the other way counts as inactive or inconclusive.
SMILES,3T3 cytotox,hNpr1 antagonist,GPT2 inhibitor,FLuc inh-1,HEK cytotox,FLuc SDR no ATP,FLuc SDR ATP,FLuc inh-2
O=C1OCCN1CCNc1ccc(-c2nc(-c3ccccc3F)no2)cn1,?,?,0,5.62µM,44.7µM,0,0,?
COc1ccc(CNC(=O)Cn2cccc2C(=O)c2ccccc2C)cc1,-,-,-,-,-,0,0,0
Fc1ccc(C2Cn3nnc(-c4nc(-c5ccccc5F)no4)c3CO2)cc1 (stereo unspecified),0,0,0,0,0,-,-,-
Cc1cc(C)cc(-c2ccc(CN3CCCC(NC(=O)C4CCCC4)C3)cc2)c1 (stereo unspecified),0,-,0,-,0,-,-,-
Brc1ccc(-c2nc(-c3ccccn3)no2)o1,-,-,-,-,-,?,?,1.2µM
COc1ccc(C(=O)N2CCCN(C)c3ccccc32)cc1,0,0,0,?,?,-,-,-
Cc1ccc(-n2ncc3c(N4CCC(Cc5ccccc5)CC4)ncnc32)cc1C,-,-,-,-,-,0,0,0
O=C(Nc1ccc2c(c1)OCCO2)N1CCC2(CC1)CC(N1CCCC1)CCO2 (stereo unspecified),0,0,0,6.31µM,0,0,?,?
O=C(C1CCCN(c2nccc(Nc3ccccc3F)n2)C1)N1CCN(c2ncccn2)CC1 (stereo unspecified),?,-,0,-,?,-,-,-
c1ccc(CCCCn2ccnc2-c2cc3n(n2)CCCNC3)cc1,?,0,0,0,0,-,-,-
O=C(Nc1cccc(Cl)c1)c1ccc2oc(-c3ccnc(Cl)c3)nc2c1,?,-,0,-,?,-,-,-
COc1ccc(Nc2nc(-c3ccccc3F)no2)cc1OC,?,?,0,2.24µM,?,0,?,3.51µM
O=C(Cn1cccc1-c1nc(-c2ccc(F)cc2)no1)N1CCN(c2ccccc2F)CC1,0,0,0,0,?,-,-,-
Cc1nn(-c2ccccc2)c2c1C(C)N(C1CCCN(C(=O)C3CC3)C1)C2=O (stereo unspecified),0,-,-,-,0,-,-,-
Cc1ccc2nc(-c3ccc4nc(-c5ccc(NC(=O)c6cccc(Cl)c6)cc5)sc4c3)sc2c1S(=O)(=O)O,-,-,-,-,-,0,0,?
O=C(NCc1ccoc1)c1ccc2nc(-c3ccc(F)cc3)cn2c1,?,0,0,5.6µM,?,0,0,?
Cc1cc(=O)n(CC(=O)Nc2ccc(C)c(Cl)c2)c(N2CCN(c3ccccc3)CC2)n1,?,0,0,0,?,-,-,-
Cc1ccc(-n2c(C3CCN(C(=O)c4ccccc4)CC3)n[nH]c2=O)cc1,?,0,0,0,0,-,-,-
Nc1nn(-c2ccccc2)nc1C(=O)OCc1ccccc1,-,-,-,-,-,0,0,0
COc1ccc(CC(=O)Nc2ccc(-c3nc4ccccc4s3)cc2Cl)cc1,-,-,-,-,-,0,0,0
O=C(COc1ccc(Cl)cc1)Nc1ccc(O)c(-c2nc3ccccc3s2)c1,-,-,-,-,-,0,0,0
CC1CCC2C(C)(C)C(O)CCC2(C)C12Cc1c(O)cc3c(c1O2)CN=C3N (stereo unspecified),-,-,0,-,-,-,-,-
CC(C)c1nnc(C2CN(C(=O)c3cccc(Br)c3)CC23CCOCC3)o1 (stereo unspecified),0,0,0,0,0,-,-,-
CCCCCSc1nnc(-c2ccc(Br)cc2)o1,-,-,-,-,-,0,0,0
CCC(=O)Nc1cnc(-c2ccc(C)cc2)nc1,0,?,0,3.2µM,0,?,?,8.8µM
